From PubChem BioAssay (NCATS)
“And” between values parts separate entries of the source, which are not always exact repeats. Equal entries are not always repeated. Results filed as inconclusive are left out. The source made the active and inactive calls. Unless noted, calls come from the whole dose curve; as a rule, active = well fitted curve in the direction sought with a large enough effect; inconclusive = small, poorly fitted or top-dose-only effect, or another doubt; inactive = no such curve, though single readings can be large; an effect the other way counts as inactive or inconclusive.

Tests used:
[1] = molecular target: Retinoic acid receptor RXR-alpha (Homo sapiens) (UniProt P19793); test: qHTS assay for small molecule agonists of retinoid X receptor alpha signaling (AID 588544; calls by dose curve;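 note: 0% = DMSO basal wells and 100% = reference agonist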)
Chain of Retinoic acid receptor RXR-alpha (Homo sapiens) (P19793 whole entry, looked up): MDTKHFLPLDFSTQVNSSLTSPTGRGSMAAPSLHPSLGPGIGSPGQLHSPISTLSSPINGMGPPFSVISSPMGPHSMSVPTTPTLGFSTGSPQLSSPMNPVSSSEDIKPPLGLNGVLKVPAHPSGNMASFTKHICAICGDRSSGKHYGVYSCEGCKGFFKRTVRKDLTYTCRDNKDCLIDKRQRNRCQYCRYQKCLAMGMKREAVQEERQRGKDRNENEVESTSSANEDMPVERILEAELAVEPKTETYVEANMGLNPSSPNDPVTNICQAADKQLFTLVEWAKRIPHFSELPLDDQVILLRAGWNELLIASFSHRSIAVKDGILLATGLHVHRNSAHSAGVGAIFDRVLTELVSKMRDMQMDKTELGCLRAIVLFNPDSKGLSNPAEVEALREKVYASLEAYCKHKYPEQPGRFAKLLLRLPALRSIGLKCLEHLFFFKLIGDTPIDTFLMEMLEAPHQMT

[2] = molecular target: Thyroid hormone receptor beta (Homo sapiens) (UniProt P10828); test: qHTS assay for small molecule agonists of thyroid hormone receptor beta signaling (AID 588545; calls by dose curve;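 note: 0% = DMSO only and 100% = 10 nM T3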)
Chain of Thyroid hormone receptor beta (Homo sapiens) (P10828 whole entry, looked up): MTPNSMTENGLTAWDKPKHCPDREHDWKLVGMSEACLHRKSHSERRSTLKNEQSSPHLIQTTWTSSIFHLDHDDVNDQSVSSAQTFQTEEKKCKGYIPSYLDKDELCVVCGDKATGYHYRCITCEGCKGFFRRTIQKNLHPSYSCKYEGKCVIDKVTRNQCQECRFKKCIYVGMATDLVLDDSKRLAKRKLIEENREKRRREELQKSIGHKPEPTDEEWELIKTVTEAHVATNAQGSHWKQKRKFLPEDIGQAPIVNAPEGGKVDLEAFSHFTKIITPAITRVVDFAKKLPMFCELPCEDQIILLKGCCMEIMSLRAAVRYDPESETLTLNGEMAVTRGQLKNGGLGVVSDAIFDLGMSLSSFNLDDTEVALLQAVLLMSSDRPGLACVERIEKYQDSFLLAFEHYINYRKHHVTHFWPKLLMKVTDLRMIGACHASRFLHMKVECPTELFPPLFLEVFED
How it was run: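 TR-UAS-bla-GripTite HEK 293 cells in medium with 2% charcoal/dextran FBS, 0.1 mM NEAA and 1 mM sodium pyruvate were treated with titrated compounds for 18 hrs at 37 C. Beta-lactamase reporter was read with CCF4 dye (ex 405, em 460/530 nm); EC50 from Hill fits.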

[3] = qHTS assay for small molecule antagonists of retinoid X receptor alpha signaling (AID 588546; active = well fitted inhibition curve with a large enough effect in the signal ratio, with a control signal flat, not every such curve was filed as active; the % refers to the signal ratio;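 note: cells stimulated with 9-cis-retinoic acid as agonist; % is set by controls: 0 for no effect and ±100 for the full control effect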); conditions: HEK293T RXRa-UAS-bla, beta-lactamase ratio, antagonist mode; measured here: W530 green channel, cytotoxicity proxy
How it was run: (§1)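 Beta-lactamase reporter inhibition, read as CCF4 fluorescence ratio (ex 405, em 460/530 nm) after 2 h at RT. HEK293T UAS-bla cells, 2500/well, were stimulated with 9-cis-RA at 500 or 100 nM final alongside test compound for 18 h at 37 C.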

[4] = molecular target: Retinoic acid receptor RXR-alpha (Homo sapiens) (UniProt P19793); test: as above; conditions: HEK293T RXRa-UAS-bla, beta-lactamase ratio, antagonist mode
How it was run: as §1

[5] = molecular target: Thyroid hormone receptor beta (Homo sapiens) (UniProt P10828); test: qHTS assay for small molecule antagonists of thyroid hormone receptor beta signaling (AID 588547; active = well fitted inhibition curve with a large enough effect in the signal ratio, with a control signal flat, not every such curve was filed as active; the % refers to the signal ratio;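 note: cells stimulated with 0.4 nM T3 agonist during compound exposure; % is set by controls: 0 for no effect and ±100 for the full control effect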); conditions: TR-UAS-bla HEK293, beta-lactamase ratio, antagonist mode, 18 h
How it was run: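 TR-UAS-bla GripTite HEK293 cells in 2% charcoal/dextran FBS medium were preincubated 4 h at 37 C, given compound (0.59 nM to 92 uM) plus 0.4 nM T3 (final) for 18 h, then CCF4 for 2 h at RT; Hill fit gave IC50.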

[6] = molecular target: Luciferin 4-monooxygenase (Photinus pyralis) (UniProt P08659); test: Biochemical firefly luciferase enzyme assay for NPC (AID 624030);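 note: purified P. pyralis luciferase at 10 nM with luciferin and ATP substrate; 0% = DMSO and -100% = full luciferase inhibition by PTC124 control; nearly all actives have a fitted effect of over 70% in size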
Chain of Luciferin 4-monooxygenase (Photinus pyralis) (P08659 whole entry, looked up): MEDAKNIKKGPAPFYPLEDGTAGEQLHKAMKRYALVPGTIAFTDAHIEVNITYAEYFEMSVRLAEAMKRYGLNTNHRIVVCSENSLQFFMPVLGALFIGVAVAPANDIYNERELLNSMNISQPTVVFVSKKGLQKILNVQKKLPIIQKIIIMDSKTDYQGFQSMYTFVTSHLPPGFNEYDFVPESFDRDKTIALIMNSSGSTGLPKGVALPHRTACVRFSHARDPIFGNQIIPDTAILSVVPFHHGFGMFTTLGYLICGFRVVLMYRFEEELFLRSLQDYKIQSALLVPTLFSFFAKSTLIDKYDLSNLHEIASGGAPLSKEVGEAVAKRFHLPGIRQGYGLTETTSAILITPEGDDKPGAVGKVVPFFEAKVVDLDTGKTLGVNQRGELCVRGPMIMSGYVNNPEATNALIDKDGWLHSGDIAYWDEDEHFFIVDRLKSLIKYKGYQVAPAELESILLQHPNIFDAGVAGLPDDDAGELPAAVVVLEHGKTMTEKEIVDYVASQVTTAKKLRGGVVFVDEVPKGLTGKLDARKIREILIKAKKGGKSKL
How it was run: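 Counter-screen for direct inhibition of the luciferase enzyme by approved-drug library compounds, run at 10 nM enzyme in 50 mM Tris acetate (final). Luminescence was read within 5 min of enzyme-buffer addition and normalized to PTC124 versus DMSO (0%).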

[7] = qHTS assay for small molecule agonists of the antioxidant response element (ARE) signaling pathway (AID 651741; active = well fitted activation curve with a large enough effect in the signal ratio; the % refers to the signal ratio; note: % of control where 0% means no effect)
How it was run: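 Reporter: beta-lactamase under ARE, stably in HepG2. Exposure: 16 h, 37 C, compounds delivered in DMSO by pin tool after 5 h cell preincubation. Readout: FRET substrate fluorescence after 2 h at RT.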

[8] = qHTS assay for small molecule activators of the p53 signaling pathway (AID 651743; active = well fitted activation curve with a large enough effect in the signal ratio, not every such curve was filed as active; the % refers to the signal ratio; note: % of control where 0% means no effect); conditions: HCT-116 p53RE-bla, beta-lactamase FRET ratio, 16 h; activation: stronger effect = higher value
How it was run: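 Agonist-mode quantitative HTS in HCT-116 cells carrying a p53-response-element beta-lactamase reporter; 16 h compound treatment at 37 C, then FRET substrate loading for 2 h at room temperature and fluorescence read.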

[9] = qHTS assay for small molecule activators of the nuclear factor-kappa B (NF-kB) signaling pathway (AID 651749; active = well fitted activation curve with a large enough effect in the signal ratio; the % refers to the signal ratio; note: % of control where 0% means no effect); conditions: NF-kB-bla ME-180 cells, beta-lactamase FRET ratio, 16 h; activation: stronger effect = higher value
How it was run: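 Human ME-180 cervical cells with an NF-kB-bla construct; compounds added via 23 nL pin transfer, DMSO as vehicle; incubation 16 hr. Reporter activity measured by FRET disruption.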

[10] = molecular target: Peroxisome proliferator-activated receptor alpha (Homo sapiens) (UniProt Q07869); test: qHTS assay for small molecule agonists of the peroxisome proliferator-activated receptor alpha (PPARalpha) signaling pathway (AID 651778); conditions: PathHunter PPARalpha complementation, chemiluminescence, 6 h; stronger effect = higher value; note: % of control where 0% means no effect
Chain of Peroxisome proliferator-activated receptor alpha (Homo sapiens) (Q07869 whole entry, looked up): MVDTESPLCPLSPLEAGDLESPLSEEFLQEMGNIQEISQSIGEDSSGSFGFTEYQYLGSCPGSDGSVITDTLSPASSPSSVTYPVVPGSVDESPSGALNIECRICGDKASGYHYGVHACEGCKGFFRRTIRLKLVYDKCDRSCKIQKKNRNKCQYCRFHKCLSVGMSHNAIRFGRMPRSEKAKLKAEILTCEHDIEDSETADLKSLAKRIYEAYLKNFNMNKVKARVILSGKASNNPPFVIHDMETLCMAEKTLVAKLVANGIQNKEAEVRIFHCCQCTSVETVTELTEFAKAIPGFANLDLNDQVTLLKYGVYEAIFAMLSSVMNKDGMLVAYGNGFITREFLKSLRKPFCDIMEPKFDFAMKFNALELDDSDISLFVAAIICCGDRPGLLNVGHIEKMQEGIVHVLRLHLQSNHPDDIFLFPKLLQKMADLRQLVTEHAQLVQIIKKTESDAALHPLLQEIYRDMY
How it was run: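 Cells plated at 2,000/well and held overnight at 37 C, 5% CO2, then compound added by pin tool for 6 hr; after PathHunter detection reagent and 60 min at room temperature, chemiluminescence from enzyme complementation was read.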

[11] = molecular target: Nuclear receptor ROR-gamma (Homo sapiens) (UniProt P51449); test: qHTS assay for small molecule antagonists of the retinoid-related orphan receptor gamma (ROR-gamma) signaling pathway (AID 651802);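 note: CHO cells with doxycycline-induced ROR-gamma expression; % is set by controls: 0 for no effect and ±100 for the full control effect; nearly all actives have a fitted effect of over 60% in size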
Chain of Nuclear receptor ROR-gamma (Homo sapiens) (P51449 whole entry, looked up): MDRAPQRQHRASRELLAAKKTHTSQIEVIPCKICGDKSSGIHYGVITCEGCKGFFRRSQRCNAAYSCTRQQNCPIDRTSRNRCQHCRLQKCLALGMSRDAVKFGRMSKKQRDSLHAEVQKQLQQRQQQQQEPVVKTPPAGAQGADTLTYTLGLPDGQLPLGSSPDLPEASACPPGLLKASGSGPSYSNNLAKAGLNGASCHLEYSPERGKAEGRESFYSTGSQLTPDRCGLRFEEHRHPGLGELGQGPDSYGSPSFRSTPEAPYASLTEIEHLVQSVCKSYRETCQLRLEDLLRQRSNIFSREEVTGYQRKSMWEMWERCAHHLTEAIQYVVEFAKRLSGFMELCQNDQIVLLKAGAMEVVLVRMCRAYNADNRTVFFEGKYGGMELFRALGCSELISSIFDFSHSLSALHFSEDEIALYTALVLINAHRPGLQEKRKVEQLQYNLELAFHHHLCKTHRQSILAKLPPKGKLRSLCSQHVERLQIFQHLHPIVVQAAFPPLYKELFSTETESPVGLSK
How it was run: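 Steps: cells dispensed; compound or DMSO transferred by pin tool; doxycycline added to induce the ROR response element-driven luciferase; plates held 16hr at 37C; ONE-Glo added and luminescence measured.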

[12] = qHTS assay for small molecule agonists of the antioxidant response element (ARE) signaling pathway measured by Nrf2-dependant transcriptional activity (AID 720636; active = well fitted curve in the direction sought with a large enough effect in the repeat runs; an effect the other way counts as inactive or inconclusive;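 note: HepG2 cells with an ARE-driven luciferase reporter; % of control where 0% means no effect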)
How it was run: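 HepG2 ARE-luc reporter line, 1% dialyzed FBS; 6 hr attachment at 37 C, compound pinned in, 16 hr at 37 C/5% CO2; ONE-Glo, 30 min RT, luminescence read.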

[13] = qHTS assay for small molecule antagonists of the retinoid-related orphan receptor gamma (ROR-gamma) signaling pathway - cell viability counter screen (AID 720652; active = well fitted curve in the direction sought with a large enough effect in the repeat runs; an effect the other way counts as inactive or inconclusive;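 note: CHO reporter cells with doxycycline-induced ROR-gamma expression; compound exposure lasted 16 hr before ATP read; % is set by controls: 0 for no effect and ±100 for the full control effect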)
How it was run: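 Steps: seed CHO cells bearing TET-inducible ROR and ROR response element-luciferase; rest 5 hr at 37 C; add compound, then doxycycline; incubate 16 hr; add CellTiter-Glo and read luminescence as ATP-based viability.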

[14] = qHTS assay for small molecule agonists of the antioxidant response element (ARE) signaling pathway measured by Nrf2-dependant transcriptional activity - cell viability counter screen (AID 720653; active = well fitted curve in the direction sought with a large enough effect in the repeat runs; an effect the other way counts as inactive or inconclusive; note: % is set by controls: 0 for no effect and ±100 for the full control effect); conditions: ARE-bla HepG2 viability, CellTiter-Glo ATP luminescence, 16 h; max response: stronger effect = lower value
How it was run: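 ARE-bla HepG2 cells (2,000/well) rested 5 hrs at 37C/5% CO2, then exposed to compounds in DMSO for 16 hrs. Viability was read in the same wells as intracellular ATP by luminescence, 30 min at room temperature after reagent addition.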

[15] = qHTS Assay for Identifying Gametocytocidal Compounds (AID 743244);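 note: % is set by controls: 0 for no effect and ±100 for the full control effect; actives lower the fluorescent signal which means gametocytes are killed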; conditions: P. falciparum 3D7 stage III-V gametocytes, alamarBlue, 72 h; max response: stronger effect = lower value
How it was run: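 P. falciparum 3D7 stage III–V gametocytes (20,000 cells/well) were exposed to compounds for 72 h at 37 °C, 5% CO2. AlamarBlue was then added for 24 h; decreased resorufin fluorescence (Ex 525/Em 598 nm) indicated loss of viability.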

[16] = qHTS assay for cell viability of HEK293 cells (AID 743288); conditions: ATP luminescence (CellTiter-Glo), 18 h; max response: stronger effect = lower value; note: % is set by controls: 0 for no effect and ±100 for the full control effect; nearly all actives have a fitted effect of over 50% in size
How it was run: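 After 18 h compound exposure at 37 C, parental HEK293 cells (2,000/well) are lysed with CellTiter-Glo and luminescence is read following 30 min at room temperature.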

[17] = qHTS assay for cell viability of the p53RE-bla HCT-116 cell line (AID 743292); note: % is set by controls: 0 for no effect and ±100 for the full control effect; nearly all actives have a fitted effect of over 55% in size
How it was run: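 Luminescent ATP quantitation (CellTiter-Glo) served as the viability read-out; reagent was added after 16 h compound exposure at 37 C and read after 30 min at room temperature. Cells: p53RE-bla HCT-116, 4,000 per well.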

[18] = molecular target: Cytochrome P450 2D6 (Homo sapiens) (UniProt P10635); test: Cytochrome P450 family 2 subfamily D member 6 (CYP2D6) small molecule antagonists: luciferase biochemical (cell-free) qHTS assay (AID 1645840; active = well fitted curve in the direction sought with a large enough effect in the repeat runs; an effect the other way counts as inactive or inconclusive; note: % is set by controls: 0 for no effect and ±100 for the full control effect; nearly all actives have a fitted effect of over 55% in size)
Chain of Cytochrome P450 2D6 (Homo sapiens) (P10635 whole entry, looked up): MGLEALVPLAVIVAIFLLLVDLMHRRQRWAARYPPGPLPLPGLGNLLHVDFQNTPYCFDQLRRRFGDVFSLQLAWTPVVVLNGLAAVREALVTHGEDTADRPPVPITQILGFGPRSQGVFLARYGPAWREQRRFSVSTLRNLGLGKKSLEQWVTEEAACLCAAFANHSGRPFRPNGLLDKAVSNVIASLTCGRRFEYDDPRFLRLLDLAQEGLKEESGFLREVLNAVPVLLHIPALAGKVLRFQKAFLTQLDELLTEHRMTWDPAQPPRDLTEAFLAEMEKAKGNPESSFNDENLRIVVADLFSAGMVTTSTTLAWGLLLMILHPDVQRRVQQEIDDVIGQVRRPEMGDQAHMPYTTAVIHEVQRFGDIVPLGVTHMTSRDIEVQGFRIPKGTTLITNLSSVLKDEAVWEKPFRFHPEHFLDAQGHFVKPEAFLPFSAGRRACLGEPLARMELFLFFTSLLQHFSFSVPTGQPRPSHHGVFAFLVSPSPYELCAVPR
How it was run: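 P450-Glo CYP2D6 system: proluciferin substrate converted by enzyme to luciferin, read by luminescence proportional to activity. Enzyme-substrate mix with compound 10 min at room temperature, then NADPH regeneration 1 h before detection reagent.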

[19] = molecular target: Cytochrome P450 2C9 (Homo sapiens) (UniProt P11712); test: Cytochrome P450 family 2 subfamily C member 9 (CYP2C9) small molecule antagonists: luciferase biochemical (cell-free) qHTS assay (AID 1645842; active = well fitted curve in the direction sought with a large enough effect in the repeat runs; an effect the other way counts as inactive or inconclusive; note: % is set by controls: 0 for no effect and ±100 for the full control effect; nearly all actives have a fitted effect of over 55% in size)
Chain of Cytochrome P450 2C9 (Homo sapiens) (P11712 whole entry, looked up): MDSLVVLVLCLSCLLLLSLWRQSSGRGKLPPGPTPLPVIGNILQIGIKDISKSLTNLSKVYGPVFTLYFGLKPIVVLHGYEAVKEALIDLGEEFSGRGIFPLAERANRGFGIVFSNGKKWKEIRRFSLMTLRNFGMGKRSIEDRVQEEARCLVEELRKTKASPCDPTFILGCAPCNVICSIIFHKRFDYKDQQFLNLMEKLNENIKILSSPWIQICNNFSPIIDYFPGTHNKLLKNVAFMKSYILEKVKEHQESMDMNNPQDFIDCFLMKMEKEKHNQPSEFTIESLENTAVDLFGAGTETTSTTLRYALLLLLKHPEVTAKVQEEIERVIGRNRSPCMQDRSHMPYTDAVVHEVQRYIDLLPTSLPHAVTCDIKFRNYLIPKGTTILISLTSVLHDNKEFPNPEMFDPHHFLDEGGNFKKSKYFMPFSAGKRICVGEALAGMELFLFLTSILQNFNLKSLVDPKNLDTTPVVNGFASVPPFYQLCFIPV
How it was run: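 P450-Glo CYP2C9 system: proluciferin substrate with enzyme in mix containing 0.4% BSA, 10 min at room temperature, then NADPH regeneration solution added and incubated 1 h at 37C. Detection reagent stopped reaction; luminescence read after 20 min as RLU.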

[20] = tested on: KB-3-1; test: Cytotoxic Profiling of Annotated Libraries Using Quantitative High-Throughput Screening (AID 1296008); conditions: Five cell lines viability, CellTiter-Glo ATP luminescence, 48-72 h; max response: stronger effect = lower value; note: % is set by controls: 0 for no effect and ±100 for the full control effect; nearly all actives have a fitted effect of over 60% in size
How it was run: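 Compounds were pin-transferred onto cells and incubated 48 or 72 hr at 37 degree Celsius, 95% humidity. CellTiter-Glo was added, plates sat 10 min at room temperature, then ATP-coupled luminescence was imaged as the viability read-out.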

[21] = Drug repurposing screens with cells derived from glioblastoma tumor samples (AID 1345199); conditions: GBM patient neurospheres viability, ATP luminescence, 48 h; Potency: tumour line A; series mostly up to 45.9 µM; note: % is set by controls: 0 for no effect and ±100 for the full control effect; nearly all actives have a fitted effect of over 40% in size
How it was run: (§2)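 Primary testing used CD133+ neurospheres from four GBM patients, seven concentrations, 48 h exposure and ATP-based viability; confirmation added three slower-growing patient lines.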

[22] = tested on: astro; test: as above; conditions: viability, ATP luminescence, 48 h; series mostly up to 45.9 µM
How it was run: as §2

[23] = molecular target: Nuclear receptor subfamily 1 group I member 2 (Rattus norvegicus) (UniProt Q9R1A7); test: qHTS assay for small molecule activators of the rat pregnane X receptor (rPXR) signaling pathway (AID 651751; call rule not given here; note: 0% is about no effect); conditions: rPXR reporter cells, luciferase (One-Glo), 24 h
Chain of Nuclear receptor subfamily 1 group I member 2 (Rattus norvegicus) (Q9R1A7 whole entry, looked up): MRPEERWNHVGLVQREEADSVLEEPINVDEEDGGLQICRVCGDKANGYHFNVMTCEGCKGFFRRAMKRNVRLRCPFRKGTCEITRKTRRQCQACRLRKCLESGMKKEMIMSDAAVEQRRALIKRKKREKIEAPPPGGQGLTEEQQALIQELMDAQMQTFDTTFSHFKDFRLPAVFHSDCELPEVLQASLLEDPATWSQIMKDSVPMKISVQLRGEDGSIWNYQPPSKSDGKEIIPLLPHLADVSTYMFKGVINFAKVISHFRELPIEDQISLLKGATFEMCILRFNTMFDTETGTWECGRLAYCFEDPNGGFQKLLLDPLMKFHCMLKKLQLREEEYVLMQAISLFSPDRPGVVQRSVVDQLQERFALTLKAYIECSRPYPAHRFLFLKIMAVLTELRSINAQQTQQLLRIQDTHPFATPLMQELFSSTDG

[24] = qHTS assay for small molecule activators of the human pregnane X receptor (PXR) signaling pathway (AID 720659; call rule not given here; note: 0% is about no effect)

CCOc1cc(C=O)ccc1O
inactive: outcome [1] | Potency [2] | max response [4] 1.38% and 4.11% | activity change % (negative = inhibition) [5] 6.05% and -14.6% | Potency [6] | Potency [7] | activation [8] -1.8% | activation [9] -0.0137% and -0.605% | max response [10] -3.28% and -2.59% | Potency [11] | Potency [12] | outcome [13] | max response [14] -16.9% and 0.643% | max response [15] -3.19% | max response [16] -8.41% and -7.59% | outcome [17] | Potency [18] | Potency [19] | max response [20] -13% | Potency [21] | Potency [22] | max response [23] -3.58% and -0.453% | outcome [24]
0.367% and -12.6%: max response [3]
